An excerpt weighted towards active compounds, which were near 1.3% of everything screened.
DUSP3 inh = VHR1 phosphatase inhibitors, primary screen, biochemical, absorbance, uHTS; AID 1654, 2009; 290,000 compounds, 0.52% hits; Dual specificity protein phosphatase 3 (Homo sapiens), P51452; inhibition, % at 13.3 µM; recombinant VHR phosphatase, pNPP absorbance; in the data active = inhibition above about 50%
Target sequence (P51452 whole entry, looked up): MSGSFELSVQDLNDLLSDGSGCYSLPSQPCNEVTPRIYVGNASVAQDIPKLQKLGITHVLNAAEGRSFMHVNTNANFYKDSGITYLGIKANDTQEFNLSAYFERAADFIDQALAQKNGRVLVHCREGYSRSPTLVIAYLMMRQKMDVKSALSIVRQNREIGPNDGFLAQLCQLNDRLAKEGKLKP
CCHF vOTU inh-1 = CCHFV vOTU protease inhibitors, primary screen, biochemical, Pep-AMC substrate, fluorescence; Crimean-Congo hemorrhagic fever virus L polyprotein viral ovarian tumor (vOTU) protease …; inhibition, % at 11.5 µM; 370,000 compounds, 0.55% hits; AID 651958, 2012; note: 0% = vehicle wells with enzyme and 100% = no enzyme wells
3CLpro inhibitor = SARS-CoV 3CLpro protease inhibitors, primary screen, biochemical, quenched FRET; inhibition, % at 6 µM; recombinant SARS-CoV 3CLpro, quenched FRET peptide cleavage; AID 1706, 2009; 290,000 compounds, 0.14% hits; Replicase polyprotein 1ab (Severe acute respiratory syndrome coronavirus), P0C6X7; in the data active = inhibition above about 12%
PriA SSB inh = inhibitors of Klebsiella pneumoniae PriA binding to SSB C-terminal tail, primary screen, biochemical, AlphaScreen | PriA–SSB C-terminal tail interaction (Klebsiella pneumoniae) | AlphaScreen SSBct-PriA binding, biotinylated peptide | inhibition, % at 33 µM | 430,000 compounds, 0.6% hits | AID 1272365, 2023; in the data active = inhibition mostly above about 37%, no sharp cut-off; inactive = mostly below about 20%;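 note: plate controls were negative control peptide for no effect and reference peptide for full effect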
Mtb hypoxia rep = PubChem AID 1159583; M. tuberculosis hypoxia-regulated fluorescent reporter, fluorescence; fluorescence inhibition, % (test concentration not listed); 300,000 compounds, 0.1% hits; in the data active = fluorescence inhibition mostly above about 23%, no sharp cut-off; inactive = mostly below about 17%
CCHF vOTU inh-2 = CCHFV vOTU protease inhibitors, confirmation, biochemical, Pep-AMC substrate, fluorescence; inhibition, % at 11.5 µM; 1,900 compounds, 17% hits; shares compounds with CCHF vOTU inh-1; Recombinant CCHFV vOTU
An asterisk follows results filed as active; · = no result given; ! = not confirmed by another sample. Cut-off read from the data, not from the text of the source, unless noted: active = inhibition above about 30%; inactive = the rest.

SMILES | DUSP3 inh | CCHF vOTU inh-1 | 3CLpro inhibitor | PriA SSB inh | Mtb hypoxia rep | CCHF vOTU inh-2
CCCCOc1ccc(S(=O)(=O)N2CCN(c3ccc(Nc4ccc(C)cc4)nn3)CC2)cc1 | · | · | · | 2 | · | ·
CCC(O)c1c(-c2ccccc2)nn(C)c1Cl (stereo not given) | 12 | 31* | 2 | 4 | 9 | -16
Cc1csc(NC(=O)C2CCCCN2S(=O)(=O)c2ccccc2)n1 (stereo not given) | 22 | -2 | 6 | 1 | -2 | ·
CCc1c(-c2cccc(F)c2)ncn1CCc1ccccc1OC | · | 30* | · | · | · | -4
CC(C)C[C@H]1CN=C(Nc2ccccc2)N1CCCC1CCCCC1 | 17 | 6 | -3 | 5 | · | ·
Cn1c(=O)c2c(nc(CN3CCN(C(=O)c4ccco4)CC3)n2Cc2c(Cl)cccc2Cl)n(C)c1=O | · | · | · | -8 | · | ·
O=C1c2cccc3cccc(c23)C(=O)N1CCCSc1nnc(-c2cccnc2)n1-c1ccccc1 | · | · | · | 1 | · | ·
C[C@@H]1CCCCO[C@H](CN(C)Cc2ccc(Cl)c(Cl)c2)[C@H](C)CN([C@@H](C)CO)C(=O)c2cc(NC(=O)Nc3ccc(F)cc3)ccc2O1 | · | 31* | · | · | · | -14
CC1CN(Cc2ccccc2)C(=S)N(c2ccccc2)C1=O (stereo not given) | · | 32* | · | -7 | 10 | -17
O=c1cc(C(F)(F)F)nc(SCc2cccc3ccccc23)[nH]1 | 4 | 31* | 9 | -4 | 11 | 9
Oc1ccc(-c2csc(Nc3ncccn3)n2)c(O)c1 | 15 | -4 | 2 | -9 | 13 | ·
Cc1cc(C)c(C)c(OCC(=O)NCC2CCCO2)c1 (stereo not given) | -15 | 33* | 0 | -13 | 11 | -14
CCc1cc[n+](C2=C([O-])c3ccccc3C(=O)C2=NS(=O)(=O)c2cccs2)cc1 | · | · | · | 13 | · | ·
CCOc1ccc(N=Nc2c(=O)[nH]n3c(=O)cc(C)[nH]c23)cc1 | 33 | 36* | 3 | -3 | 21 | 10
O=C(NN=Cc1cccs1)c1cccc(S(=O)(=O)Nc2ccc(Cl)cc2)c1 | · | · | · | 10 | 16 | ·
CCOC(=O)c1oc2c(c1C)/C(=N/O)CCC2 | -6 | 33* | -1 | · | · | -7
CC1=NN(c2ccc(C)c(C)c2)C(=O)C1C(c1cccc(O)c1)C1C(=O)N(c2ccc(C)c(C)c2)N=C1C (stereo not given) | 54* | 42* | 2 | -2 | -1 | 11
Cc1cc2cc(CNC(=S)Nc3ccccc3Cl)ccc2n1C | · | · | · | 34 | · | ·
CCc1ccc([C@@H]2CC(=O)[C@@H]3CN(S(=O)(=O)c4ccc(Cl)cc4)[C@H](c4ccc(C)cc4)C[C@@H]3N2S(=O)(=O)c2ccc(C)cc2)cc1 | · | 35* | · | · | · | -5
O=C1Cc2ccccc2C(=O)N1CCc1ccccc1 | 25 | 100* | 2 | 10 | · | 102*
CC(=O)N(C)c1ccc(N=Cc2cc3c(cc2[N+](=O)[O-])OCO3)cc1 | · | 34* | · | 15 | 9 | 31*
CN(C)CCCNc1oc(-c2ccccc2)nc1C#N | 25 | -33 | -4 | 2 | 6 | ·
COc1cc(NC(C)CCCN)c2ncccc2c1Oc1ccccc1 (stereo not given) | -1 | 30* | 0 | 16 | 3 | -3
O=C(NNC(=O)c1ccc(NC(=O)c2ccccc2)cc1)c1ccc(F)cc1 | 27 | 22 | -4 | -21 | 8 | ·
O=C(NC1C/C=C\C(c2ccccc2)N(c2ccccc2)C(=O)C1)OCC1c2ccccc2-c2ccccc21 (stereo not given) | · | · | · | -2 | · | ·
SMILES | DUSP3 inh | CCHF vOTU inh-1 | 3CLpro inhibitor | PriA SSB inh | Mtb hypoxia rep | CCHF vOTU inh-2
CCCCCc1c(-c2ccc(Cl)cc2)ncn1CCc1ccccc1OC | · | 37* | · | · | · | 8
CCCCC(=O)NCc1ccc2c(c1)cc(C)n2C | 11 | 1 | -9 | 3 | 10 | ·
CCSC1=N/C(=C\c2ccccc2)C(=O)N1c1ccc(OC)cc1 | -17 | 30* | 5 | -16 | -8 | -11
Nc1c(O)cccc1C(=O)O | · | 30* | · | -18 | -6 | 1
COc1ccccc1NC(=O)c1cc2c(OCc3ccccc3C)cccc2[nH]1 | · | · | · | 4 | · | ·
CCc1cccc(NC(=O)CN(C)S(=O)(=O)c2cccc3nsnc23)c1 | -9 | 36* | 5 | -7 | 0 | -3
CN(C1=C(NC(=O)c2ccccc2)C(=O)c2ccccc2C1=O)C1CCS(=O)(=O)C1 (stereo not given) | -8 | 89* | 0 | · | 13 | 78*
Cc1noc(C2CN(S(=O)(=O)c3ccc(Br)cc3)C2)n1 | · | · | · | -14 | · | ·
O=C(Nc1nc(CCC(=O)N2CCCC2)cs1)c1ccc(=O)[nH]c1 | · | · | · | -7 | · | ·
O=C(CCCC(=O)NC1CCCC1)NC1CCCC1 | -10 | 31* | -3 | -1 | 8 | -16
C[C@@H]1CCCCO[C@H](CN(C)C(=O)Cc2ccccc2)[C@@H](C)CN([C@H](C)CO)C(=O)c2cc(NC(=O)Nc3ccccc3)ccc2O1 | · | 31* | · | · | · | -12
CC1(C)Nc2cccc3cccc(c23)N1 | · | 33* | · | 10 | 11 | -104
O=C1OCCNC1=CC(=O)c1ccc(Cl)cc1 | · | · | · | -10 | · | ·
O=C(NN=Cc1c(O)n(Cc2ccccc2)c(=O)c2ccccc12)c1cccnc1 | · | · | · | -9 | · | ·
O=C(O)c1ccnc2cccnc12 | · | · | · | 5 | · | ·
CS(=O)(=O)c1ccc(-c2cccc(NC(=O)c3ccc(S(=O)(=O)N4CCOCC4)cc3)c2)nn1 | · | · | · | -6 | · | ·
CN1C(=O)/C(=C/c2ccccc2F)Sc2ccc(C(=O)NCC3CCCO3)cc21 (stereo not given) | -9 | 13 | 5 | 4 | -1 | ·
O=C(Nc1cc(-n2ccnc2)ncn1)c1ccc(S(=O)(=O)N2CCCC2)cc1 | · | · | · | -17 | · | ·
CCOc1ccccc1-c1cc2nc(SCC(=O)Nc3cccc(CC)c3)n(-c3ccc(CC)cc3)c(=O)c2s1 | · | · | · | 1 | · | ·
Cn1c(Cc2cccs2)nnc1SCC(=O)Nc1ccccc1F | · | -3 | · | -3 | -13 | ·
